Data reported in PubChem BioAssay AID1159580 (chemical genetic matrix, 2015).
Several values for one entry are separate records, joined by “and”; a condition that tells them apart may be missing. Equal values may be shown once. The whole screen tested about 5,500 compounds, of which about 2,000 (36%) were called active. Another 18% or so got no clear call; they are omitted. No stated cut-off is given here; in the data, active means normalized growth mostly below about 0.91 (no sharp cut-off); inconclusive means no clear call, values can overlap the other calls; inactive means mostly above about 0.92. The list shows a part of the results.

Assay: chemical genetic growth profiling, strain panel (AID 1159580);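 further: tested at 20 µM; growth read once vehicle control cultures reached saturation at 30 °C; 1 = growth at the plate median or of vehicle wells; lower values mean less growth of the strain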
Details: S. cerevisiae deletion strains, growth OD

Measured: normalized growth

COc1ccc(-c2cc(=O)c3c(O)cc(O[C@@H]4O[C@H](CO[C@H]5O[C@H](C)[C@@H](O)[C@H](O)[C@@H]5O)[C@@H](O)[C@H](O)[C@H]4O)cc3o2)cc1O
inactive: locus YAL021C, strain ccr4, hits give low values 1.01 | locus YAL026C, strain drs2, hits give low values 1.05 | locus YAL030W, strain snc1, hits give low values 1.02 | locus YBL061C, strain skt5, hits give low values 1.02 | locus YBR009C, strain hhf1, hits give low values 1.01 | locus YBR021W, strain FUR4, hits give low values 1.03 | locus YBR023C, strain chs3, hits give low values 1.01 | locus YBR171W, strain sec66, hits give low values 1.02 | locus YBR229C, strain ROT2, hits give low values 0.994 | locus YBR231C, strain swc5, hits give low values 1.02 | locus YBR279W, strain paf1, hits give low values 1.01 | locus YCL011C, strain gbp2, hits give low values 1.01 | locus YCL016C, strain dcc1, hits give low values 1.02 | locus YCL029C, strain bik1, hits give low values 0.986 | locus YCL061C, strain MRC1, hits give low values 1.01 | locus YCL069W, strain vba3, hits give low values 1.03 | locus YCR088W, strain abp1, hits give low values 1.01 | locus YDL005C, strain med2, hits give low values 1.02 | locus YDL035C, strain GPR1, hits give low values 0.983 | locus YDL040C, strain nat1, hits give low values 1 | locus YDL074C, strain BRE1, hits give low values 1.02 | locus YDL101C, strain DUN1, hits give low values 0.995 | locus YDL185W, strain tfp1, hits give low values 0.969 | locus YDL192W, strain arf1, hits give low values 0.985 | locus YDR001C, strain nth1, hits give low values 1.01 | locus YDR069C, strain doa4, hits give low values 1.02 | locus YDR101C, strain arx1, hits give low values 1 | locus YDR137W, strain rgp1, hits give low values 1.03 | locus YDR150W, strain NUM1, hits give low values 0.99 | locus YDR159W, strain sac3, hits give low values 1.02 | locus YDR162C, strain NBP2, hits give low values 0.972 | locus YDR195W, strain ref2 1.04 | locus YDR297W, strain sur2, hits give low values 1.01 | locus YDR318W, strain mcm21, hits give low values 1 | locus YDR334W, strain swr1, hits give low values 1.02 | locus YDR335W, strain msn5, hits give low values 1.01 | locus YDR388W, hits give low values 0.991 | locus YDR392W, strain spt3, hits give low values 0.987 | locus YDR502C, strain sam2, hits give low values 0.993 | locus YEL003W, strain gim4, hits give low values 1.02 | locus YEL037C, strain rad23, hits give low values 1.01 | locus YEL061C, strain CIN8 (second series), hits give low values 1.03 | locus YEL061C, strain CIN8, hits give low values 0.997 | locus YER015W, strain faa2, hits give low values 1.01 | locus YER016W, strain bim1, hits give low values 1.02 | locus YER110C, hits give low values 0.979 | locus YER111C, strain swi4, hits give low values 1 | locus YER155C, strain BEM2 (second series), hits give low values 1 | locus YER155C, strain BEM2, hits give low values 0.995 | locus YER167W, strain BCK2, hits give low values 0.981 | locus YFR010W, strain ubp6, hits give low values 1.02 | locus YGL078C, strain dbp3, hits give low values 1 | locus YGL086W, strain mad1, hits give low values 1.01 | locus YGL167C, strain pmr1, hits give low values 1.01 | locus YGL173C, strain kem1, hits give low values 1.04 | locus YGL227W, strain vid30, hits give low values 1.01 | locus YGL240W, strain doc1, hits give low values 1.04 | locus YGL248W, strain PDE1, hits give low values 0.999 | locus YGL253W, strain hxk2, hits give low values 1 | locus YGR078C, strain PAC10, hits give low values 1.01 | locus YGR135W, strain pre9, hits give low values 0.956 | locus YGR252W, strain gcn5, hits give low values 1.04 | locus YHR013C, strain ard1, hits give low values 1.02 | locus YHR027C, strain rpn1, hits give low values 1.02 | locus YHR030C, strain SLT2, hits give low values 0.985 and 1 | locus YHR079C, strain IRE1 (second series), hits give low values 0.991 | locus YHR079C, strain IRE1, hits give low values 0.996 | locus YHR094C, strain hxt1, hits give low values 0.977 | locus YHR129C, strain ARP1, hits give low values 0.988 | locus YHR142W, strain chs7, hits give low values 0.978 | locus YHR200W, strain rpn10, hits give low values 0.989 | locus YIL066C, strain RNR3, hits give low values 0.994 | locus YIL073C, strain SPO22, hits give low values 0.963 | locus YIL125W, strain kgd1, hits give low values 1.01 | locus YIR030C, strain dcg1, hits give low values 0.985 | locus YJL092W, strain hpr5, hits give low values 1.02 | locus YJL095W, strain BCK1 (second series), hits give low values 1.01 | locus YJL095W, strain BCK1, hits give low values 1.01 and 0.997 | locus YJL115W, strain asf1, hits give low values 1.03 | locus YJL129C, strain trk1, hits give low values 1.03 | locus YJL134W, strain LCB3, hits give low values 0.988 | locus YJL154C, strain vps35, hits give low values 1.02 | locus YJL164C, strain tpk1, hits give low values 1.02 | locus YJL166W, strain qcr8, hits give low values 1.02 | locus YJL168C, strain set2, hits give low values 1 | locus YJL187C, strain SWE1 (second series), hits give low values 1 | locus YJL187C, strain SWE1, hits give low values 1.01 | locus YJR043C, strain POL32, hits give low values 1.02 | locus YJR066W, strain TOR1, hits give low values 0.981
